Data: PubChem BioAssay AID485341 (National Center for Advancing Translational Sciences (NCATS), 2010)
Screen size: about 330,000 compounds; about 1,700 (0.52%) were called active. Only a selection was taken, and actives are over-represented in it overall. Values without a mark were called inactive. Calls follow the shape of the dose curve; as a rule, active = well fitted inhibition curve with a large enough effect; inconclusive = small, poorly fitted or top-dose-only effect; inactive = no such curve, though single readings can be large or run the other way.

Each compound was assayed against Beta-lactamase (Escherichia coli (strain K12)) (UniProt P00811) (assay: qHTS Inhibitors of AmpC Beta-Lactamase (assay without detergent)). Details: AmpC nitrocefin hydrolysis, absorbance 480 nm, 0.0001% Triton; series mostly up to 57.1 µM; activity change, negative = inhibition: at the top concentration.
Method: NIH Molecular Libraries Probe Production Network [MLPCN] NIH Chemical Genomics Center [NCGC] Assay Provider: Professor Brian Shoichet, UCSF Assay Overview: This aggregation profiling approach exploits the sensitivity of aggregate formation to detergent. Inhibition of b-lactamase is measured in the presence and absence of 0.01% Triton X-100. This particular assay had the prescence of 0.01% Triton X-100. See Pubchem assay "Promiscuous and Specific Inhibitors of AmpC Beta-Lactamase (assay without detergent)" for related screen. Compounds that inhibit only in the absence of detergent are considered likely promiscuous aggregators. A screen of 1,030 compounds was performed in Brian Shoichet's lab in 96-well format. AmpC activity was measured by following the absorbance at 480 nm. Nitrocefin is a chromogenic substrate: while nitrocefin is yellow (lmax 390 nm), the product of its hydrolysis is red (lmax 486 nm, 17,000 M-1). AmpC beta lactamase was provided by Shoichet Lab, UCSF.
Buffer: 20 mM phosphate buffer, pH 7.0 Triton X-100: No Detergent screen: 0.0001%, Detergent screen: 0.01%. Reagents/Controls: Buffer in columns 3 and 4 as negative control (no enzyme). 5.3 nM AmpC in columns 1, 2, 5-48. Titration of UCSF compound 9 control (from 10 mM, then 1:2) pin-transferred to column 2. Column 1 is neutral (100% activity). Assay Steps: Six uL of reagents were dispensed to 1536-well Greiner black clear bottom plates. Compounds and controls (23 nL) were transferred via Kalypsys PinTool. The plates were incubated for 15 min at room temperature, and then 2 uL of 800 uM solution of nitrocefin was added to start the reaction. The plates were immediately transferred to and read every 20 seconds for 4 min on ViewLux (Perkin-Elmer) High-throughput CCD imager using 480 nm absorbance protocol. During dispense, reagent bottles were kept submerged into 4 deg C water bath. Keywords: NIH Roadmap, MLSCN, MLI, MLSMR, qHTS, NCGC, AmpC Beta-Lactamase, Aggregation
Also: nearly all actives have a fitted effect of over 20% in size.
Potency is read from the fitted curve at half-maximal effect.

Beta-lactamase (Escherichia coli (strain K12)), sequence (P00811 whole entry, looked up): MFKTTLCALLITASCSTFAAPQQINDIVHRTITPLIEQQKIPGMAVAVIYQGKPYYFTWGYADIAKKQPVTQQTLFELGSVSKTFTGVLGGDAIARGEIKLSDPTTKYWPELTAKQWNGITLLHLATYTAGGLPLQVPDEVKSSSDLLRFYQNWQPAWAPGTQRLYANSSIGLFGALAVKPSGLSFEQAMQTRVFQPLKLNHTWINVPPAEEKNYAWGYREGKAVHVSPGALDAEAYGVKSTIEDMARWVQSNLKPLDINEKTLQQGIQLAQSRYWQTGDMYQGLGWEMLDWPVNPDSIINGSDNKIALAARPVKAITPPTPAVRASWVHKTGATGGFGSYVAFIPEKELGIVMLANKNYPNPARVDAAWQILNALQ

Question: Which “activity change, negative = inhibition” value does the source give for `CC(=O)N1CCN(S(=O)(=O)c2c(F)cc(F)c(Cl)c2F)CC1` here?
Answer: The value was -2.46%.

Question: With `Cc1ccccc1Cn1nc(C)c(NC(=O)C(F)(F)F)c1C` as the compound, how does the “activity change, negative = inhibition” value read?
Answer: The value was 2.13%.

Question: With `Cc1cc(C)cc(C(=O)NC2C(=O)N3C(C(=O)O)=C(CSc4nnc(C)s4)CSC23)c1` (stereo not given) as the compound, how does the “activity change, negative = inhibition” value read?
Answer: Its value is -28.5%.

Question: For `CC(=NCc1ccco1)c1c(C(F)(F)F)[nH]n(-c2nc3ccccc3s2)c1=O`, which “activity change, negative = inhibition” value is on record?
Answer: The value was -14.9%.

Question: How did the “activity change, negative = inhibition” value turn out when `COC(=O)CSc1snnc1-c1ccc(Cl)c(Cl)c1` was run?
Answer: Its value is -0.324%.

Question: Which “activity change, negative = inhibition” value does the source give for `COC(=O)C1(C)NC(c2ccc(F)cc2)C2C(=O)N(c3ccccc3)C(=O)C21` (stereo not given) here?
Answer: Its value is -7.33%.

Question: With `CC(NC(=S)Nc1ccccc1)C(c1cccs1)N1CCOCC1` (stereo not given) as the compound, how does the “activity change, negative = inhibition” value read?
Answer: The value was 5.27%.

Question: `Cc1ccc(NC(=O)CC2S/C(=N/N=C3\CCCc4ccccc43)NC2=O)cc1` (stereo not given) was tested. Which Potency did it give?
Answer: Its Potency is 3.16 µM (active).

Question: Which “activity change, negative = inhibition” value does the source give for `O=C(NCC(c1ccco1)N1CCc2ccccc2C1)c1ccccc1Cl` (stereo not given) here?
Answer: Its value is -3.02%.

Question: How did the “activity change, negative = inhibition” value turn out when `CC(C)(C)NC(=O)NC(=O)COC(=O)Cc1c(F)cccc1Cl` was run?
Answer: The value was -18%.

Question: With `CC(=O)Nc1ccc(C(=O)OCC(=O)Nc2ccc([N+](=O)[O-])cc2C(F)(F)F)cc1` as the compound, how does the “activity change, negative = inhibition” value read?
Answer: The value was -22.3%.

Question: `O=C1CCC(=O)N(c2ccccc2)N1` was tested. Which “activity change, negative = inhibition” value did it give?
Answer: Its value is 0.2%.

Question: Which “activity change, negative = inhibition” value does the source give for `COc1ccc(C(=O)NCC2CCCN2S(=O)(=O)c2cccs2)cc1OC` (stereo not given) here?
Answer: The value was 2.01%.

Question: With `COc1ccc(-c2nc(CCNC(=O)c3ccc(Br)o3)cs2)cc1` as the compound, how does the Potency read?
Answer: Its Potency is 44.7 µM (active).

Question: `Cc1ccc(NC(=O)CC2C(=O)N(Cc3ccccc3)C(=S)N2NC(=O)c2cccc(F)c2)c(C)c1` (stereo not given) was tested. Which Potency did it give?
Answer: Its Potency is 31.6 µM (active).

Question: How did the “activity change, negative = inhibition” value turn out when `CN(CCC1CCOCC1)C(=O)CC1C(=O)NCCN1Cc1cccc(F)c1` (stereo not given) was run?
Answer: The value was -3.93%.

Question: Which “activity change, negative = inhibition” value does the source give for `COc1ccc(CSc2nnnn2-c2ccc(C(=O)O)cc2)cc1` here?
Answer: The value was -18.9%.

Question: How did the “activity change, negative = inhibition” value turn out when `Cc1ccc(S(=O)(=O)N2CCCC2CO)cc1` (stereo not given) was run?
Answer: The value was -11.5%.

Question: `COC(=O)c1ccc(/C=N/N2C(C)CCCC2C)cc1` (stereo not given) was tested. Which “activity change, negative = inhibition” value did it give?
Answer: Its value is -6.66%.

Question: `CCCOC(=O)c1[nH]c2c(c1C)C(=O)CC(c1cccs1)C2` (stereo not given) was tested. Which “activity change, negative = inhibition” value did it give?
Answer: The value was -27.4%.

Question: `Cc1cc(NC(=O)C(C)N2C(=O)c3ccccc3S2(=O)=O)no1` (stereo not given) was tested. Which Potency did it give?
Answer: Its Potency is 25.1 µM (active).

Question: Which “activity change, negative = inhibition” value does the source give for `CCOC(CNC(=O)C(=O)NCC(c1ccco1)N1CCN(c2ccc(OC)cc2)CC1)OCC` (stereo not given) here?
Answer: Its value is 66.9%.

Question: For `CC[N+]1(CC)CC2=Cc3ccccc3CC2C1` (stereo not given), which “activity change, negative = inhibition” value is on record?
Answer: The value was -10.4%.

Question: For `CCOc1ccc(N2C(=O)CSC2=NC#N)cc1`, which “activity change, negative = inhibition” value is on record?
Answer: Its value is -31.8%.

Question: How did the “activity change, negative = inhibition” value turn out when `Fc1cccc(Cc2noc(CN3CCN(c4cnccn4)CC3)n2)c1` was run?
Answer: The value was 49%.

Question: `O=S(=O)(c1ccc(Cl)s1)N1CCC2(CC1)OCCO2` was tested. Which “activity change, negative = inhibition” value did it give?
Answer: The value was 2.59%.

Question: For `CC(=O)c1c(C)c[nH]c1C`, which “activity change, negative = inhibition” value is on record?
Answer: Its value is -13.8%.

Question: Which Potency does the source give for `C=CCN(CC=C)S(=O)(=O)c1ccc(C(=O)Nc2nc3c(s2)CCc2ccccc2-3)cc1` here?
Answer: Its Potency is 8.91 µM (active).

Question: With `O=C(CSc1nnc2ccccn12)c1ccccc1` as the compound, how does the Potency read?
Answer: The Potency was 44.7 µM (active).

Question: With `CS(=O)(=O)N1CCN(C(=O)CSc2ccccc2)CC1` as the compound, how does the “activity change, negative = inhibition” value read?
Answer: The value was -3.69%.

Question: How did the “activity change, negative = inhibition” value turn out when `CC(O)c1nc2c(c(=O)n(C)c(=O)n2C)n1C` (stereo not given) was run?
Answer: The value was -0.321%.

Question: How did the “activity change, negative = inhibition” value turn out when `CC1CCN(C(=O)/C(=C\c2ccccc2F)NC(=O)c2ccccc2)CC1` was run?
Answer: The value was 9.38%.

Question: Which “activity change, negative = inhibition” value does the source give for `Cn1c(=O)c2c(nc(NCCNC(=O)c3ccco3)n2Cc2ccccc2F)n(C)c1=O` here?
Answer: The value was -7.23%.

Question: How did the Potency turn out when `O=C1OC(OC(=O)c2ccccc2Br)C(N2CCOCC2)=C1Cl` (stereo not given) was run?
Answer: Its Potency is 4.47 µM (active).

Question: With `Cc1ccc(C(=O)NNC(=O)CSc2nnc3ccccn23)cc1` as the compound, how does the “activity change, negative = inhibition” value read?
Answer: Its value is -13.5%.

Question: How did the Potency turn out when `Clc1ccc(C2CC(c3cccs3)n3ncnc3N2)cc1Cl` (stereo not given) was run?
Answer: Its Potency is 0.708 µM (active).

Question: With `Cc1ccc(S(=O)(=O)N(CC(=O)NCc2ccco2)c2ccccc2C)cc1` as the compound, how does the “activity change, negative = inhibition” value read?
Answer: The value was -17%.

Question: Which “activity change, negative = inhibition” value does the source give for `COc1ccc(-n2nnnc2SCC(=O)c2ccc(OC)c(OC)c2)cc1` here?
Answer: Its value is 97.5%.

Question: `CC(C)C(=O)N1CC(=O)Nc2ccc(F)cc2C1c1ccc(F)cc1` (stereo not given) was tested. Which “activity change, negative = inhibition” value did it give?
Answer: Its value is -1.13%.

Question: Which “activity change, negative = inhibition” value does the source give for `Cc1cc(NC(=O)CSCc2ccccc2C)no1` here?
Answer: The value was -5.58%.

Question: For `CCCC(CNC(=O)COC(=O)C1=NNC(=O)CC1)c1ccc(Cl)cc1Cl` (stereo not given), which “activity change, negative = inhibition” value is on record?
Answer: Its value is 71.9%.

Question: `COc1ccccc1CCNC(=O)C(=O)NCCC1CCCCN1S(=O)(=O)c1cccs1` (stereo not given) was tested. Which “activity change, negative = inhibition” value did it give?
Answer: Its value is -16.3%.

Question: `Cc1c(Cl)cccc1NC(=O)CC1SC(=NCC2CCCO2)NC1=O` (stereo not given) was tested. Which “activity change, negative = inhibition” value did it give?
Answer: The value was -26.1%.

Question: With `COC(=O)[C@]1(Cc2ccccc2)N[C@H](CN(C)S(=O)(=O)c2ccc(OC(F)(F)F)cc2)[C@@H]2C(=O)N(Cc3ccccc3)C(=O)[C@@H]21` as the compound, how does the “activity change, negative = inhibition” value read?
Answer: Its value is -12.4%.

Question: How did the Potency turn out when `COc1ccc(NC(=O)C(=O)NCC(c2ccco2)N2CCc3ccccc3C2)cc1` (stereo not given) was run?
Answer: Its Potency is 28.2 µM (active).

Question: With `O=S(=O)(Nc1ncccn1)c1ccc(NS(=O)(=O)c2cccc(Cl)c2Cl)cc1` as the compound, how does the “activity change, negative = inhibition” value read?
Answer: The value was -27.4%.

Question: Which “activity change, negative = inhibition” value does the source give for `O=C(N[C@@H](Cc1ccccc1)C(=O)OCc1ccccc1)c1nc[nH]c1C(=O)N[C@@H](Cc1ccccc1)C(=O)OCc1ccccc1` here?
Answer: The value was -12.3%.

Question: Which “activity change, negative = inhibition” value does the source give for `O=C(O)CCCC(=O)Nc1ccc(Oc2cccc(C(F)(F)F)c2)nc1` here?
Answer: The value was -13.8%.

Question: `CC(=O)Nc1ccc(NC(=O)CSc2nnc(COc3ccccc3C)n2CC2CCCO2)cc1` (stereo not given) was tested. Which “activity change, negative = inhibition” value did it give?
Answer: The value was 12.5%.

Question: For `CC(=O)C1C(c2ccc(Cl)cc2)NC(=O)NC1(O)C(F)(F)F` (stereo not given), which Potency is on record?
Answer: The Potency was 44.7 µM (active).
